# Measured values as given in PMC8384837, “Expanding the binding specificity for RNA recognition by a PUF domain”.
# Numbering of substitutions follows the chain as printed.
# Experiments:
# Test in all cases: yeast three-hybrid, YBZ-1, SC-Leu-His + 0.5 mM 3-AT, 4 days
# Settings in all cases: tags: N-Gal4 AD-HA kept; label: inside an RPR1-promoter hybrid RNA with tandem MS2 sites; ssRNA
# PUM1 PUF domain R5-QMW = PUM1 PUF domain R5-QMW (Homo sapiens, UniProt Q14671 828-1176, C1007Q;R1008M;Q1011W)
# Sequence of PUM1 PUF domain R5-QMW (Q14671 828-1176 C1007Q/R1008M/Q1011W): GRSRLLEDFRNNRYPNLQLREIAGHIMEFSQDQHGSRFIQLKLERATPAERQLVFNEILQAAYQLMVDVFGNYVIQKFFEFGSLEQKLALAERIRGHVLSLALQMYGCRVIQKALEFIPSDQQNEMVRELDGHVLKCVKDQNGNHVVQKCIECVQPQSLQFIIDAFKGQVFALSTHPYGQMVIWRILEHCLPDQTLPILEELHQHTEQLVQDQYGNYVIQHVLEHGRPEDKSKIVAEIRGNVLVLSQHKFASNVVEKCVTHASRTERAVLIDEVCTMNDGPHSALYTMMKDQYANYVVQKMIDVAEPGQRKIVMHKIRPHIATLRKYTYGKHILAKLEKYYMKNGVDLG
# Summary of the method: (§1)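 Sequencing with Illumina followed PCR amplification of the repeat regions from transformants grown four days on SC-Leu (input) or SC-Leu-His + 0.5 mM 3-AT (selection). The transformants were strain YBZ-1 with a LexA–MS2 coat fusion and a HIS3 reporter, carrying Pumilio-1 PUF domain libraries and matching RNA elements. The interaction score is the log change in variant frequency from input to selection, computed in log2 with a pseudocount of 1 for absent variants.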
# PUM1 PUF domain R3-IYR = PUM1 PUF domain R3-IYR (Homo sapiens, UniProt Q14671 828-1176, C935I;R936Y;Q939R)
# Summary of the method: as §1
# PUM1 PUF domain R3-CRL = PUM1 PUF domain R3-CRL (Homo sapiens, UniProt Q14671 828-1176, Q939L)
# Summary of the method: as §1
# PUM1 PUF domain R3-IRG = PUM1 PUF domain R3-IRG (Homo sapiens, UniProt Q14671 828-1176, C935I;Q939G)
# Summary of the method: as §1
# PUM1 PUF domain R6-YWR = biological target: T1, PUM1 PUF domain R6-YWR (Homo sapiens, UniProt Q14671 828-1176, N1043Y;Y1044W;Q1047R)
# T1 sequence: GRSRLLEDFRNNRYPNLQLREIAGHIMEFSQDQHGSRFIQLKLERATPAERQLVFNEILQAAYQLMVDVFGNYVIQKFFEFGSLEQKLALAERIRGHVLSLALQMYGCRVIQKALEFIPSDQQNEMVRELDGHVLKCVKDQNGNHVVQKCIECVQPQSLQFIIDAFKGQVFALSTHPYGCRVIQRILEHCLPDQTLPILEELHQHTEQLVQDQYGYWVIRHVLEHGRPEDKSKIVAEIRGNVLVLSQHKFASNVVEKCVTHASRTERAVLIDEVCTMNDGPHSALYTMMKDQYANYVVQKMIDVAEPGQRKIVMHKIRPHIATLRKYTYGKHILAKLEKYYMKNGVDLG
# Summary of the method: as §1
# PUM1 PUF domain R8-PWT = PUM1 PUF domain R8-PWT (Homo sapiens, UniProt Q14671 828-1176, N1122P;Y1123W;Q1126T)
# Summary of the method: as §1
# PUM1 PUF domain R6-MYV = biological target: T2, PUM1 PUF domain R6-MYV (Homo sapiens, UniProt Q14671 828-1176, N1043M;Q1047V)
# T2 sequence: T1 sequence with Y216M, W217Y, R220V
# Summary of the method: as §1
# PUM1 PUF domain R3-LFI = PUM1 PUF domain R3-LFI (Homo sapiens, UniProt Q14671 828-1176, C935L;R936F;Q939I)
# Summary of the method: as §1
# PUM1 PUF domain R1-RQS = PUM1 PUF domain R1-RQS (Homo sapiens, UniProt Q14671 828-1176, S863R;R864Q;Q867S)
# Sequence of PUM1 PUF domain R1-RQS (Q14671 828-1176 S863R/R864Q/Q867S): as the sequence (Q14671 828-1176 C1007Q/R1008M/Q1011W) above, with S36R, R37Q, Q40S, Q180C, M181R, W184Q counted along it
# Summary of the method: as §1
# PUM1 PUF domain R1-GKK = PUM1 PUF domain R1-GKK (Homo sapiens, UniProt Q14671 828-1176, S863G;R864K;Q867K)
# Summary of the method: as §1
sequence,measurement,setting,value
GGCUAGAACUAGUGGAUCCCCCGGCGCCCGGCGGCUCGAGCCCGGGUAAGUGUGAAUAGUCUGCAUGCCGCCGGGCGCCAUGCCUGCAGGUCGACUCUAGAAAACAUG,binding signal,PUM1 PUF domain R5-QMW,2.85 log2 enrichment (interaction score)
GGCUAGAACUAGUGGAUCCCCCGGCGCCCGGCGGCUCGAGCCCGGGUAAGUGUAAGUAGUCUGCAUGCCGCCGGGCGCCAUGCCUGCAGGUCGACUCUAGAAAACAUG,binding signal,PUM1 PUF domain R3-IYR,5.62 log2 enrichment (interaction score)
same,binding signal,PUM1 PUF domain R3-CRL,0.83 log2 enrichment (interaction score)
same,binding signal,PUM1 PUF domain R3-IRG,3.97 log2 enrichment (interaction score)
GGCUAGAACUAGUGGAUCCCCCGGCGCCCGGCGGCUCGAGCCCGGGUAAGUGAAAAUAGUCUGCAUGCCGCCGGGCGCCAUGCCUGCAGGUCGACUCUAGAAAACAUG,binding signal,PUM1 PUF domain R6-YWR,6.63 log2 enrichment (interaction score)
GGCUAGAACUAGUGGAUCCCCCGGCGCCCGGCGGCUCGAGCCCGGGUAAGCGUAAAUAGUCUGCAUGCCGCCGGGCGCCAUGCCUGCAGGUCGACUCUAGAAAACAUG,binding signal,PUM1 PUF domain R8-PWT,3.16 log2 enrichment (interaction score)
GGCUAGAACUAGUGGAUCCCCCGGCGCCCGGCGGCUCGAGCCCGGGUAAGUGUUAAUAGUCUGCAUGCCGCCGGGCGCCAUGCCUGCAGGUCGACUCUAGAAAACAUG,binding signal,PUM1 PUF domain R5-QMW,0.66 log2 enrichment (interaction score)
GGCUAGAACUAGUGGAUCCCCCGGCGCCCGGCGGCUCGAGCCCGGGUAAGUGUAAAUAGUCUGCAUGCCGCCGGGCGCCAUGCCUGCAGGUCGACUCUAGAAAACAUG,binding signal,PUM1 PUF domain R6-MYV,2.31 log2 enrichment (interaction score)
same,binding signal,PUM1 PUF domain R3-IYR,4.02 log2 enrichment (interaction score)
same,binding signal,PUM1 PUF domain R8-PWT,1.25 log2 enrichment (interaction score)
same,binding signal,PUM1 PUF domain R3-CRL,2.25 log2 enrichment (interaction score)
same,binding signal,PUM1 PUF domain R3-LFI,3.78 log2 enrichment (interaction score)
same,binding signal,PUM1 PUF domain R6-YWR,5.79 log2 enrichment (interaction score)
GGCUAGAACUAGUGGAUCCCCCGGCGCCCGGCGGCUCGAGCCCGGGUAAGUGUAAAUUGUCUGCAUGCCGCCGGGCGCCAUGCCUGCAGGUCGACUCUAGAAAACAUG,binding signal,PUM1 PUF domain R1-RQS,3.04 log2 enrichment (interaction score)
same,binding signal,PUM1 PUF domain R1-GKK,5.09 log2 enrichment (interaction score)
GGCUAGAACUAGUGGAUCCCCCGGCGCCCGGCGGCUCGAGCCCGGGUAAGUGUAAUUAGUCUGCAUGCCGCCGGGCGCCAUGCCUGCAGGUCGACUCUAGAAAACAUG,binding signal,PUM1 PUF domain R3-CRL,1.88 log2 enrichment (interaction score)
same,binding signal,PUM1 PUF domain R3-IRG,0.44 log2 enrichment (interaction score)
GGCUAGAACUAGUGGAUCCCCCGGCGCCCGGCGGCUCGAGCCCGGGUAAGUGUAAAUGGUCUGCAUGCCGCCGGGCGCCAUGCCUGCAGGUCGACUCUAGAAAACAUG,binding signal,PUM1 PUF domain R1-GKK,3.39 log2 enrichment (interaction score)
